Measurements published in PubChem BioAssay AID743314 (Broad Institute, 2014).
Potency and affinity values are given separately. Results filed as inconclusive are left out. Where a call stands in place of a potency, no number is given. Active and inactive are the calls of the source.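 How the source made its calls: active means fitted half-maximal concentration no higher than twice the top tested dose, in every repeat run; inconclusive means repeat runs disagree, poor fit, or flat partial inhibition; inactive means the rest.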

Target: Endoplasmic reticulum aminopeptidase 1 (Homo sapiens) (UniProt Q9NZ08)
Assay: inhibition of human ERAP1 enzyme activity – biochemical, cherry-pick, set 2, plate reader, dose response (AID 743314)

Sequence of Endoplasmic reticulum aminopeptidase 1 (Homo sapiens) (Q9NZ08 whole entry, looked up): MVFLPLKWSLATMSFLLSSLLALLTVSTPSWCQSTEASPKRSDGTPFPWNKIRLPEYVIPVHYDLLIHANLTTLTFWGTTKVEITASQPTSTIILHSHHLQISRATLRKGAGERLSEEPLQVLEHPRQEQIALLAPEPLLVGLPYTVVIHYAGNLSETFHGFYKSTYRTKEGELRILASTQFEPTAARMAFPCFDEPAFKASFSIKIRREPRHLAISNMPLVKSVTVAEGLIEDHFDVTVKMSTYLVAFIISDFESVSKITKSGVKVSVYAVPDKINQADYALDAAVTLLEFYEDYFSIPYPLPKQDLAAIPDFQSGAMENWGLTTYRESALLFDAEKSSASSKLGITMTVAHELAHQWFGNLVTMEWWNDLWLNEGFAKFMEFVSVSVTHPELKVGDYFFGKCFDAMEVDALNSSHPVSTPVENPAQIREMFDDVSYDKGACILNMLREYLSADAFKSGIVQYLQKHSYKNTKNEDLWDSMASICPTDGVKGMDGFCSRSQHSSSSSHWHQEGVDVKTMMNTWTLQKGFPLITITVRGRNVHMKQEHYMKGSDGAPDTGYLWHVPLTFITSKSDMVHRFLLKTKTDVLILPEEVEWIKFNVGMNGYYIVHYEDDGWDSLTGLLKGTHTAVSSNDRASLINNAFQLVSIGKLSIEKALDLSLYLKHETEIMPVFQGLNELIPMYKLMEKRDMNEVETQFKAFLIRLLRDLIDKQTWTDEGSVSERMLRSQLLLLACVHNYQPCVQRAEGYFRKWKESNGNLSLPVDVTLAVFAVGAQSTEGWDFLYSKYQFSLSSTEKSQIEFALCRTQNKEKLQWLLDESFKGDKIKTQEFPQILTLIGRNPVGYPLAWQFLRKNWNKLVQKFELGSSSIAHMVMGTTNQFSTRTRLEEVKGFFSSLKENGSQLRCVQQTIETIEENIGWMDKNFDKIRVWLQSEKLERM

Row | SMILES | outcome
1 | Cc1cc(OCC(=O)NC(Cc2ccc(Cl)cc2)C(=O)O)c2c3c(c(=O)oc2c1)CCCC3 (configuration not stated) | inactive
2 | Cc1cc(=O)oc2cc(OCC(=O)N3CCN(C(C)c4ccccc4)CC3)c(Cl)cc12 (configuration not stated) | inactive
